According to PubChem BioAssay (Tox21):
Inconclusive results are not listed. A call without a number means that no potency is given here. Activity calls are given as the source filed them. Calls come from the whole dose curve; as a rule, active = well fitted cell-killing curve with a large enough effect in the repeat runs; inconclusive = weak or mixed curves, or effect the other way; inactive = flat fitted curve, though single readings scatter.

Assays:
[1] = cAMP Responsive Elements (CRE) small molecule antagonists, cell-based qHTS assay: qHTS cell viability counter screen (AID 2060913); details: CRE-bla HEK293T viability, CellTiter-Glo luminescence, 5 h; series mostly up to 92.4 µM; note: nearly all actives have a fitted effect of over 40% in size
In short: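 Cytotoxicity counter screen multiplexed with the CRE-bla antagonist read: HEK293T cells in DMEM with dialyzed FBS and 25 mM HEPES were treated 3 hrs under 0.25 uM final NKH477, then viability measured by CellTiter-Glo luminescence.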

[2] = cAMP Responsive Elements (CRE) small molecule agonists, cell-based qHTS assay: qHTS cell viability counter screen (AID 2060914); details: CRE-bla HEK293T viability, CellTiter-Glo luminescence, 5 h; series mostly up to 92.4 µM; note: nearly all actives have a fitted effect of over 50% in size
In short: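 Luminescence read-out (CellTiter-Glo, 30 min RT) of ATP-based viability in CRE-bla HEK 293T cells, run in the same wells as the β-lactamase reporter assay after 3 h compound treatment at 37 °C.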
Potency is the fitted concentration of half-maximal effect.

Row | SMILES | Potency [1] | Potency [2]
1 | N#Cc1c(Cl)cccc1Cl | inactive | inactive
2 | N#CN=C(N)N | inactive | inactive
3 | CCOc1nc(F)cc2nc(S(=O)(=O)Nc3c(Cl)cccc3Cl)nn12 | inactive | inactive
4 | c1ccc(NNc2ccccc2)cc1 | inactive | inactive
5 | ClC1C(Cl)C(Cl)C(Cl)C(Cl)C1Cl (stereo not given) | inactive | inactive
6 | BrCCBr | inactive | inactive
7 | CCCCCC[N+](=O)[O-] | inactive | inactive
8 | C=CC(=O)N(C)C | inactive | inactive
9 | Cc1cccc(N)c1C | inactive | inactive
10 | CC(=O)[O][Pb]([c]1ccccc1)([c]1ccccc1)[c]1ccccc1 | 18 µM (active) | 24.3 µM (active)
11 | Clc1cc(Cl)c(-c2cc(Cl)c(Cl)cc2Cl)cc1Cl | inactive | inactive
12 | Cc1cnc2c(C(=O)O)c(Cl)ccc2c1 | inactive | inactive
13 | Nc1ccccc1C(=O)Oc1ccc2ccccc2c1 | inactive | inactive
14 | C=CC1CC=CCC1 (stereo not given) | inactive | inactive
15 | Oc1ccc(Cl)c(Cl)c1 | inactive | inactive
16 | CCCCN(CC)c1c([N+](=O)[O-])cc(C(F)(F)F)cc1[N+](=O)[O-] | inactive | inactive
17 | Cc1ccc(N(SC(F)(Cl)Cl)S(=O)(=O)N(C)C)cc1 | inactive | inactive
18 | c1ccc(Nc2ccc3ccccc3c2)cc1 | inactive | inactive
19 | Cc1cccc(N)c1N | inactive | inactive
20 | O=C/C=C/c1ccccc1 | inactive | inactive
